The values that follow come from PubChem BioAssay (NCI).

The structures appear in SMILES notation. This is part of a sample that, as a whole, favours compounds with a hit. Of some 83,000 tested, about 20% had one in any assay.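 Percent growth is the endpoint: 0 to 100 indicates growth inhibition (40 means 60% inhibition), 0 means no net growth, and negative values indicate cell death.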 Values without a mark were called inactive. Calls of active or inactive are those of the source. Rule for the calls: active = growth percent below 10; inactive = the rest.

Test in all cases: NCI-60 one-dose screen, 48 h (100 = growth as untreated, 0 = no growth, -100 = all killed)
What all share (settings): 10 µM unless noted

Experiment [1] relates to HCT-15 colon.
Experiment [2] relates to HT29 colon.
The subject of experiment [3] is SNB-75 CNS.
Experiment [4] relates to SNB-19 CNS.
For experiment [5], the system named is U251 CNS.
Experiment [6] concerns PC-3 prostate.
In experiment [7] the test system is SK-MEL-5 melanoma.
The subject of experiment [8] is UACC-62 melanoma.
The test system of experiment [9] is LOX IMVI melanoma.
In experiment [10] the test system is SK-MEL-28 melanoma.

For the compound `CC1=C(C#N)C(C)(C)C(C#N)=C(C)N1`, the growth is 98.6% in experiment [1]; 105% in experiment [2]; 79.5% in experiment [3]; 95.9% in experiment [4]; 94.8% in [5]; 84.7% in [6]. Moreover, the growth in [7] is 101%; in [8] it was 105%; in experiment [9], 98.3%; in experiment [10], 110%.
On to `O=C1CCC(=O)N1Cc1ccccc1`, for which the growth was 99.9% in [1]; 101% in experiment [2]; 80.4% in experiment [3]; 110% in [4]; 101% in [5]; 100% in [6]. The growth was 102% in experiment [7], 104% in experiment [8], 90.5% in [9] and 101% in experiment [10].
On to `Cc1ccc(C2=NN(c3ccc(S(=O)(=O)NC(=O)NCc4ccccc4)cc3)C(c3ccc(N(C)C)cc3)C2)c(C)c1` (stereo not given), for which the growth in experiment [1] is 32.6%; in experiment [2] it was 43%; in [3], 65.1%; in experiment [4], 54.8%; in experiment [5], 22.6%; in [6], 32.7%. For the same compound, the growth in experiment [7] was 12.2%; in [8] it was 54.7%; in experiment [9], 36.3%; in [10] it was 26.6%.
Turning to `O=S(=O)(NCCCNc1cc(-c2cn(-c3ccccc3)nc2-c2cccc(O)c2)ccn1)c1ccc(C(F)(F)F)cc1`, the growth in experiment [1] is 5.17% (active); in experiment [2], 2.83% (active); in [3], 31.5%; in experiment [4] it was 51.4%; in experiment [5] it was 36.8%; in experiment [6] it was 13.7%. In addition, the growth in [7] is 8.74% (active); in experiment [8] it was 27.4%; in [9], 27.4%; in [10] it was 21.7%.
Turning to `C=C1C(=O)O[C@H]2[C@H]1CC/C(Cn1cc(-c3ccccc3C(F)(F)F)nn1)=C\CC[C@@]1(C)O[C@@H]21`, the growth was -70.7% (active) in experiment [1]; -85.3% (active) in [2]; 35.1% in experiment [3]; 53.3% in experiment [4]; 13.1% in experiment [5]; -31.1% (active) in [6]. The growth in experiment [7] is 14.5%; in experiment [8], -61.8% (active); in [9], -91.7% (active); in [10] it was -58.9% (active).
Consider `O=C(Nc1ccccc1)OCC1OCOC(COC(=O)Nc2ccccc2)C1OC(=O)Nc1ccccc1` (stereo not given), for which the growth in [1] is 51.7%; in [2], 43.1%; in [3] it was 32%; in experiment [4], 73.2%; in [5], 74.9%; in experiment [6] it was 64.2%. The growth in experiment [7] was 67.8%; in experiment [8], 73.1%; in [9], 29.7%; in experiment [10], 39.2%.
For the compound `O=C(O)c1cccc([N+](=O)[O-])c1/C=C/c1ccccc1`, the growth in experiment [1] was 102%; in experiment [2], 100%; in [3] it was 86.9%; in experiment [4], 101%; in experiment [5], 97.4%; in [6], 124%. In addition, the growth was 103% in [7], 107% in experiment [8], 96% in [9] and 105% in experiment [10].
As to `CCC(=O)Oc1cc(/C=C/C(=O)O[C@H]2C[C@H]3CN4CCc5c([nH]c6cc(OC)ccc56)[C@@H]4C[C@@H]3[C@@H](C(=O)OC)[C@@H]2OC)ccc1OC`, the growth was 59.8% in [1]; -1.66% (active) in experiment [2]; 36.7% in experiment [3]; 87.2% in experiment [4]; 61.1% in experiment [5]; 65.1% in [6]. For the same compound, the growth is 82.9% in experiment [7], 82.9% in experiment [8], 79.5% in experiment [9] and 88.8% in experiment [10].
Turning to `O=S=Nc1ccc([N+](=O)[O-])cc1`, the growth was 85.2% in experiment [1]; 94.1% in [2]; 88.7% in [3]; 103% in [4]; 91.6% in [5]; 96.8% in experiment [6]. Moreover, the growth was 101% in [7], 73% in experiment [8], 71.2% in experiment [9] and 107% in experiment [10].
Take `N#Cc1ncc(-c2ccc(F)c(F)c2F)c(NC2CCCCCC2)n1`: the growth in [1] was 76.1%; in experiment [2] it was 95.6%; in experiment [3], 72.2%; in experiment [4], 78.6%; in experiment [5] it was 59.1%; in [6], 75.7%. In addition, the growth in experiment [7] was 89.9%; in experiment [8], 71.2%; in experiment [9], 84.6%; in [10], 94%.
As for `Cc1ccc(S(=O)(=O)N2CCC(C(=O)Nc3ccc(F)cc3F)CC2)cc1`, the growth in [1] was 103%; in experiment [2], 75.5%; in experiment [3], 93.2%; in experiment [4], 86.5%; in experiment [5], 101%; in experiment [6] it was 93.9%. The growth in experiment [7] was 64.8%; in [8] it was 86.4%; in [9], 82.3%; in experiment [10], 122%.
As to `O=C(CN1CCN(c2cc3c(cc2F)c(=O)c(C(=O)O)cn3C2CC2)CC1)Nc1ccc(C(=O)/C=C/c2ccccc2)cc1`, the growth in experiment [1] was 56.8%; in experiment [2] it was 11.4%; in experiment [3] it was 61.8%; in experiment [4], 40.3%; in experiment [5], 14.9%; in experiment [6], 55.2%. Also, the growth in experiment [7] is 13.6%; in experiment [8], 35.5%; in experiment [9], 5.67% (active); in experiment [10], 85.7%.
For `Nc1c(C(=O)Nc2c(Cl)cccc2Cl)sc2nc3c(cc12)CCCCC3`, the growth was 32.5% in [1]; 34.1% in experiment [2]; 26.7% in [3]; 68.5% in experiment [4]; 66.7% in experiment [5]; 70.6% in experiment [6]. For the same compound, the growth in [7] was 66.3%; in experiment [8], 29%; in experiment [9] it was 58.6%; in experiment [10] it was 59.2%.
As to `COc1cccc(C2CC(=O)Nc3c2c(C)nn3-c2nc3ccccc3[nH]2)c1OC` (stereo not given), the growth in experiment [1] was 59.4%; in [2], 86.6%; in [3] it was 74.8%; in [4], 87.1%; in experiment [5], 63.6%; in experiment [6], 62.8%. Moreover, the growth in experiment [7] was 60.1%; in [8] it was 51.3%; in [9], 54.2%; in [10], 79.5%.
